Results on eight molecules are retold here after PubChem BioAssay (NCATS).

Where “and” joins values, the source holds several entries; their conditions need not be identical. Identical values can stand only once. Records with an inconclusive call do not appear. Some compounds were tested as several samples or in several runs, with calls that do not always agree. Calls of active or inactive are those of the source. Unless noted, calls come from the whole dose curve; as a rule, active = well fitted curve in either direction with a large enough effect (not every such curve was filed as active); inconclusive = small, poorly fitted or top-dose-only effect, or another doubt; inactive = flat fitted curve, though single readings scatter. A value given as a limit tells only on which side of the number the result lay.

In assay [1] the target is Cytochrome P450 1A2 (Homo sapiens) (UniProt P05177). In words: p450-cyp1a2 (AID 410; calls by dose curve; note: potency is the fitted concentration of half-maximal effect;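 for activity change, negative = inhibition: -100% = full effect of reference inhibitor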). Summed up:
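Human CYP1A2 (20nM) demethylated Luciferin-ME at its Km (100uM) in 100mM KPO4. After 10 min compound preincubation, NADPH regeneration ran the reaction 60 min at room temperature. Luciferin was read by luminescence, normalized to 57 uM furafylline.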

Assay [2] addresses Glucocorticoid receptor (Homo sapiens) (UniProt P04150). Briefly: GR-GFP Redistribution (AID 450;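 active = compounds whose dose series gives a full or clear partial fitted curve of increased nuclear translocation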; note: potency is the fitted concentration of half-maximal effect). The conditions noted are these: U2OS GR-GFP nuclear translocation, laser cytometry, 2 h.
For assay [3] the target is unchanged. In words: GR-EFC Redistribution (AID 451; calls by dose curve; note: potency is the fitted concentration of half-maximal effect). To be noted: CHO-K1 GR-EFC translocation, beta-gal luminescence, 2 h. Summed up:
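CHO-K1 cells expressing nuclear EA and GR-ED fragments of b-gal; compounds titrated up to 46 uM final, 2 h at 37 C. GR nuclear translocation read as complemented b-gal luminescence after 1 h RT detection.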

Assay [4] has as its target Mitogen-activated protein kinase 10 (Mus musculus) (UniProt Q61831). In words: JNK3 AlphaScreen Assay (AID 530).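 Note: kinase came from lysate of stimulated human HepG2 cells; signal reports phosphorylation of biotinylated GST-cJun 1-79 at Ser73 with 10 µM ATP; % is set by controls: 0 for no effect and ±100 for the full control effect.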 An outline of the steps:
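qHTS format: compounds tested as titrations against IL-1beta/TNF-alpha-activated HepG2 lysate JNK3 with biotin-GST-cJun substrate and 10 uM ATP at room temperature. Loss of anti-phospho-cJun AlphaScreen signal indicates inhibition.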
(In general: Bead proximity is the source of the signal in Alpha formats.)

Assay [5] addresses 3',5'-cyclic-AMP phosphodiesterase 4B (Homo sapiens) (UniProt Q07343). In words: qHTS Assay for Inhibitors of PDE-IV (AID 607; active = well fitted activation curve with a large enough effect in the main read-out, with a control signal flat, not every such curve was filed as active; note: % of control where 0% means no effect). An outline of the steps:
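Cell-based read-out of cAMP via a modified cyclic nucleotide-gated channel and membrane potential dye (535/590 nm) in HEK293 cells expressing PDE4 endogenously. Compounds tested up to 22.9 uM final; 100 uM RO 20-1724 reference.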

Assay [6] in a line: qHTS Assay for Lipid Storage Modulators (AID 1519; calls by dose curve). The conditions noted are these: Drosophila S3 cells, BODIPY lipid droplet/cell ratio, laser cytometry, cells loaded with oleic acid. Summed up:
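Cells seeded at 5,000 per well were treated with compounds over a concentration series and loaded with oleic acid (400 uM, as added). Lipid droplet fluorescence (488 nm excitation, 500-530 nm channel) was read by laser-scanning cytometry and normalized to 20 uM Triacsin C.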

Assay [7] can be described thus: AP1 Signaling Pathway (AID 357).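 Note: ME-180 reporter cells stimulated with EGF at its EC50 level; % is set by controls: 0 for no effect and ±100 for the full control effect.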 To be noted: ME-180 AP-1-bla reporter, EGF-induced, beta-lactamase ratio, 5 h. An outline of the steps:
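In this screen, ME-180 cells in Opti-MEM with 0.5% dialyzed FBS received EC50 EGF and compound titrations for 5 h. AP-1 reporter beta-lactamase was detected via CCF4 ratio, giving AC50 for positive and negative modulators.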

Assay [8] in a line: Stat Signaling Pathway (AID 446).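 Note: ME-180 cervical cancer cells given 40 pM IL-6 alongside compound; SIE-controlled beta-lactamase reporter measured as 460/530 nm FRET emission ratio; % is set by controls: 0 for no effect and ±100 for the full control effect.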 To be noted: ME-180 SIE beta-lactamase reporter, IL-6 stimulated, 5 h. An outline of the steps: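 Reporter line: ME-180 cervical carcinoma, SIE-beta-lactamase. Treatment: compound with 40 pM IL-6, 5 hrs, 37 C, in low-serum OPTI-MEM with 10 mM HEPES pH 7.3. Detection: 460/530 nm fluorescence.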
Assay [9] in a line: NFAT Signaling Pathway (AID 444).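 Note: carbachol stimulus at about its EC50 of 1 µM final; % is set by controls: 0 for no effect and ±100 for the full control effect.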 To be noted: Jurkat NFAT-bla M1, carbachol, beta-lactamase ratio, 5 h. An outline of the steps:
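Jurkat cells with NFAT-driven β-lactamase reporter and co-expressed M1 receptor, stimulated with carbachol (final 1 uM, ~EC50), compound titration, 5 h at 37 °C. CCF4 loaded 1 h at RT; 460/530 nm ratio gave %activity and AC50.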

For assay [10], the target named is Ubiquitin carboxyl-terminal hydrolase 1 (Homo sapiens) (UniProt O94782). Briefly: Inhibitors of USP1/UAF1: Pilot qHTS (AID 504865; active = well fitted curve in the direction sought with a large enough effect; an effect the other way counts as inactive or inconclusive;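 note: rhodamine fluorescence freed from ubiquitin-rhodamine substrate followed over time; top concentration of the series differs between compounds; % is set by controls: 0 for no effect and ±100 for the full control effect; nearly all actives have a fitted effect of over 35% in size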). Summed up:
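USP1/UAF1 complex at 1 nM preincubated 15 min at room temperature with compound, then Ub-Rho substrate added at 150 nM final. Fluorescence (480/540 nm) read kinetically in 50 mM HEPES pH 7.8, 0.5 mM EDTA, 1 mM TCEP, 0.1 mg/ml BSA, 0.01% Tween-20.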
Background: In qHTS, concentration-response curves come from the screen itself.

Assay [11] has as its target Pyruvate kinase (Leishmania mexicana) (UniProt Q27686). Briefly: qHTS Validation Assay for Inhibitors of Leishmania Mexicana Pyruvate Kinase (AID 945; active = well fitted curve in the direction sought with a large enough effect; an effect the other way counts as inactive or inconclusive;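 note: 0% = DMSO only neutral control wells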). Summed up:
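Purified LmPYK (E451W mutant, 0.2 nM) was incubated 1 h at room temperature with 0.5 mM PEP and 0.1 mM ADP in 50 mM imidazole pH 7.2, 50 mM KCl, 7 mM MgCl2; ATP formed was read by PKLight luminescence, normalized to DMSO wells.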

The target in assay [12] is Alpha-galactosidase A (Homo sapiens) (UniProt P06280). Briefly: Counterscreen for Glucocerebrosidase Inhibitors: qHTS Assay for Human alpha-Galactosidase at pH 4.5 (AID 992; active = well fitted curve in the direction sought with a large enough effect; an effect the other way counts as inactive or inconclusive; note: 0% is about no effect). An outline of the steps: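 Quantitative HTS: compounds tested from 0.7 nM up to 77 uM against 2 nM enzyme with 80 uM 4-MU alpha-D-galactopyranoside. The 20 min room-temperature reaction is stopped with 1M NaOH/1M glycine, pH 10.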
On the technique in general: A counterscreen serves to expose hits that act by an unwanted route or on another target.

Assay [13] has as its target alpha-glucosidase (Oryza sativa, rice) (UniProt Q653V4). In words: Counterscreen for Glucocerebrosidase Inhibitors: qHTS Assay for Rice alpha-Glucosidase at pH 5.0 (AID 997; active = well fitted curve in the direction sought with a large enough effect; an effect the other way counts as inactive or inconclusive;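 note: 0% = full activity with enzyme and -100% = basal without enzyme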). Summed up: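 Rice alpha-glucosidase (4 nM final) with 400 uM 4-methylumbelliferyl-alpha-D-glucopyranoside in citrate buffer pH 5.0, 20 min at room temperature, stopped at pH 10; fluorescence 365/440 nm, compounds 0.7 nM–77 uM, AC50 from Hill fits.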

Assay [14] has as its target ATP-dependent 6-phosphofructokinase (Trypanosoma brucei brucei) (UniProt O15648). Briefly: qHTS Assay to Find Inhibitors of T. brucei phosphofructokinase: hit validation (AID 492961; active = well fitted curve in the direction sought with a large enough effect; an effect the other way counts as inactive or inconclusive). Summed up:
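Compounds titrated; %activity normalized to 0x and 1x enzyme controls, curve-fitted. Readout: ADP-Glo luminescence after 45 min room-temperature reaction of 1.25 nM PFK, 0.1 mM ATP, 0.5 mM F6P, pH 8.0.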

Assay [15] deals with Luciferin 4-monooxygenase (Photinus pyralis) (UniProt P08659). Briefly: Biochemical firefly luciferase enzyme assay for NPC (AID 624030; active = well fitted curve in the direction sought with a large enough effect; an effect the other way counts as inactive or inconclusive;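 note: purified P. pyralis luciferase at 10 nM with luciferin and ATP substrate; 0% = DMSO and -100% = full luciferase inhibition by PTC124 control; nearly all actives have a fitted effect of over 70% in size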). Summed up: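 Purified P. pyralis luciferase at 10 nM in 50 mM Tris Acetate (final), luminescence read within 5 minutes of enzyme addition to compounds. Activity normalised to PTC124 versus DMSO; concentration-response curves classed by r2, magnitude and activity.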

Assay [16] can be described thus: qHTS profiling for inhibitors of Plasmodium falciparum proliferation (AID 504749; active = well fitted curve in the direction sought with a large enough effect; an effect the other way counts as inactive or inconclusive;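 note: 0% = DMSO vehicle and full inhibition = artemisinin control; nearly all actives have a fitted effect of over 60% in size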). To be noted: P. falciparum in erythrocytes, SYBR Green DNA, 72 h, at 28.7 µM (top of the series). Summed up:
(§1)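 Readout was DNA-dye fluorescence from lysed cultures, ex 485/em 535 nm. Parasitized red cells had grown 72 h with compound; data scaled between 0.29 uM artemisinin and DMSO wells and corrected using vehicle-only plates.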

In the next assay the test system is AS120. The description is as above. To be noted: P. falciparum in erythrocytes, SYBR Green DNA, 72 h; series mostly up to 28.7 µM. An outline of the steps: as §1
The test system of a further assay is CP238. Described as above. The conditions noted are these: P. falciparum in erythrocytes, SYBR Green DNA, 72 h; series mostly up to 12.8 µM. Summed up:
as §1

In another assay the test system is CP265. The description is as above. The conditions noted are these: P. falciparum in erythrocytes, SYBR Green DNA, 72 h; series mostly up to 12.8 µM. Summed up:
as §1

In the next assay the test system is FAB9. Described as above. To be noted: P. falciparum in erythrocytes, SYBR Green DNA, 72 h; series mostly up to 12.8 µM. An outline of the steps:
as §1

[17] abbreviates: measured here: cell count channel max response.
Where [18] appears, read: measured here: lipid channel max response.
Where [19] appears, read: at 7.69 µM (top of the series) unless noted.

Cytochrome P450 1A2 (Homo sapiens), sequence (P05177 whole entry, looked up): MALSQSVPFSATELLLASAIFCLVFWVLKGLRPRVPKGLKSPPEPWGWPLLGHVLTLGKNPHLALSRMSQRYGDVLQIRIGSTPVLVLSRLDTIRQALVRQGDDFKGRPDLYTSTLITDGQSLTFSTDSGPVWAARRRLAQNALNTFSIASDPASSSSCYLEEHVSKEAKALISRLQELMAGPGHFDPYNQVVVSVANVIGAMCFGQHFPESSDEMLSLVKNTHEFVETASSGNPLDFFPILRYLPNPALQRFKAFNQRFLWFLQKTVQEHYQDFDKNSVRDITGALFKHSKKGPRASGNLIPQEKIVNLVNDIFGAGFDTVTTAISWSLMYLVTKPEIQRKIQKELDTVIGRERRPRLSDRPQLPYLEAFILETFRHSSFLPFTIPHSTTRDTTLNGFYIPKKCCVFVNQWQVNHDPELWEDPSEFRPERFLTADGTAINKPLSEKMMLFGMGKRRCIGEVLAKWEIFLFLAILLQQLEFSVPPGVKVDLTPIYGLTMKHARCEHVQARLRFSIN
Glucocorticoid receptor (Homo sapiens), sequence (P04150 whole entry, looked up): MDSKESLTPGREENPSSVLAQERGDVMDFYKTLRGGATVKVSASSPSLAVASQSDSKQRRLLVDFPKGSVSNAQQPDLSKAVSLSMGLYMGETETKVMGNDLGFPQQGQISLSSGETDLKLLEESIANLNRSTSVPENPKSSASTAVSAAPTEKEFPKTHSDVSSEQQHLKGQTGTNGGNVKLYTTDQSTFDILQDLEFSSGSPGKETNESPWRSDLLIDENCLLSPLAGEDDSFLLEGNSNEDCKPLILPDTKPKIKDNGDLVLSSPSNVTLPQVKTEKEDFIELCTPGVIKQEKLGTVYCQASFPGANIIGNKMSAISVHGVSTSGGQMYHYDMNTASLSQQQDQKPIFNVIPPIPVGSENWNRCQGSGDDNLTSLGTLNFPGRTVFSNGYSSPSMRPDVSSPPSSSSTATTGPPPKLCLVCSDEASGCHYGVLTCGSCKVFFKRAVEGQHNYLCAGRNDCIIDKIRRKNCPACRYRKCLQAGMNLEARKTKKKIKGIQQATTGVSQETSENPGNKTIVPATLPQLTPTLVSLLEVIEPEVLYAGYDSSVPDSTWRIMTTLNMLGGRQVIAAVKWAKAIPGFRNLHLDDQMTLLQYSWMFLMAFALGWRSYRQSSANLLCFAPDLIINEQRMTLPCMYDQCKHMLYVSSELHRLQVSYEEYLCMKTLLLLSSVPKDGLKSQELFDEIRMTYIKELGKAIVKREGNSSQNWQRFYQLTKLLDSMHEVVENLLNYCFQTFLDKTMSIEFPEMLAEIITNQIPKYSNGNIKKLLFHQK
3',5'-cyclic-AMP phosphodiesterase 4B (Homo sapiens), sequence (Q07343 whole entry, looked up): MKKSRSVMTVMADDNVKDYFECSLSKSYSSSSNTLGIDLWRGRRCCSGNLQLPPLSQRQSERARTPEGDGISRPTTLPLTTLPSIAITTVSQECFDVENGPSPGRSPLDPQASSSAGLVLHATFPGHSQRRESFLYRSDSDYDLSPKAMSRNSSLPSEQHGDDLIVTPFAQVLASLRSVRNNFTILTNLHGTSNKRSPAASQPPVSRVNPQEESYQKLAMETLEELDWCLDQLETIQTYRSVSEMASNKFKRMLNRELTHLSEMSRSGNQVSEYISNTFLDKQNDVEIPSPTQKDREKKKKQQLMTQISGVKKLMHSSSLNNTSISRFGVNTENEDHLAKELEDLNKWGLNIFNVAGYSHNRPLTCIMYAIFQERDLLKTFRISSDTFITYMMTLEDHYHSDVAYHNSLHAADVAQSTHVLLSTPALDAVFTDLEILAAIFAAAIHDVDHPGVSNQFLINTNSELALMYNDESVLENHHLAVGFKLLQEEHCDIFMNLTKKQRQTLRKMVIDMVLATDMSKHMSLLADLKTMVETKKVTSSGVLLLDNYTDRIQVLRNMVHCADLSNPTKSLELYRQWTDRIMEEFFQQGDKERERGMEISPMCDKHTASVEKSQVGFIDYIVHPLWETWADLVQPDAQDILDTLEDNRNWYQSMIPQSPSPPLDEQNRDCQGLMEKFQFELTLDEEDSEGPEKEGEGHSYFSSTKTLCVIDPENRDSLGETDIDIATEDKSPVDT
Ubiquitin carboxyl-terminal hydrolase 1 (Homo sapiens), sequence (O94782 whole entry, looked up): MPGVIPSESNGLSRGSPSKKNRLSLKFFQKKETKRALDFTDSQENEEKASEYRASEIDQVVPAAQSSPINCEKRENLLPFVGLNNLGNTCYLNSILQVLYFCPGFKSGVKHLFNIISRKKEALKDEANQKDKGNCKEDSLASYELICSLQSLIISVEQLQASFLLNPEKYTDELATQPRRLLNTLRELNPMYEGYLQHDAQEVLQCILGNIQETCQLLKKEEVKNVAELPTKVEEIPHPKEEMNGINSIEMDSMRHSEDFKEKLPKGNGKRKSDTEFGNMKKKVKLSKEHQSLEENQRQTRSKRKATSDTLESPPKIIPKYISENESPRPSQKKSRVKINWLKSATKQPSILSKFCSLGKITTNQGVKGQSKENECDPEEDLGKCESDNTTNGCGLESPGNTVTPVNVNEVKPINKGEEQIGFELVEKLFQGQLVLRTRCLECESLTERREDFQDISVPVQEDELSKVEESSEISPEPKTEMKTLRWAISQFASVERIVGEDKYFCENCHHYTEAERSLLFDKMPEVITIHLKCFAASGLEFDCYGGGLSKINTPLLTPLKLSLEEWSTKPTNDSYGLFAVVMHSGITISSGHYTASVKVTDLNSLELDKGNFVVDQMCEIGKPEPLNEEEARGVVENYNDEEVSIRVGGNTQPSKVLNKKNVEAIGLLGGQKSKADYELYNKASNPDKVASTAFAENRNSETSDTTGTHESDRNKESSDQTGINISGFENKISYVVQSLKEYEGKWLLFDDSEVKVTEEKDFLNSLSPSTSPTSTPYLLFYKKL
ATP-dependent 6-phosphofructokinase (Trypanosoma brucei brucei), sequence (O15648 whole entry, looked up): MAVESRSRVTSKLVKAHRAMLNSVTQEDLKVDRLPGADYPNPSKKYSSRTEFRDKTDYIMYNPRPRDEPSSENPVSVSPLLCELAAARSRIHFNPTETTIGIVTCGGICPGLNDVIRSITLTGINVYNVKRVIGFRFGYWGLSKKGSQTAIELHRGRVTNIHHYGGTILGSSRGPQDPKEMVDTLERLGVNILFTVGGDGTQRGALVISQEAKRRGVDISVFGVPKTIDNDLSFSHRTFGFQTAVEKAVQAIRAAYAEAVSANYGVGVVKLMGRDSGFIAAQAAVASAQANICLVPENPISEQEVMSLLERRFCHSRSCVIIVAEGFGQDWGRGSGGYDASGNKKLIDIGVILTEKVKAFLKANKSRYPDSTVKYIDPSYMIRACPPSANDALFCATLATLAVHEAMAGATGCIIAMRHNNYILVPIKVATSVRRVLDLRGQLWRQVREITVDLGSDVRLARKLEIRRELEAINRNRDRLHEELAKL
Luciferin 4-monooxygenase (Photinus pyralis), sequence (P08659 whole entry, looked up): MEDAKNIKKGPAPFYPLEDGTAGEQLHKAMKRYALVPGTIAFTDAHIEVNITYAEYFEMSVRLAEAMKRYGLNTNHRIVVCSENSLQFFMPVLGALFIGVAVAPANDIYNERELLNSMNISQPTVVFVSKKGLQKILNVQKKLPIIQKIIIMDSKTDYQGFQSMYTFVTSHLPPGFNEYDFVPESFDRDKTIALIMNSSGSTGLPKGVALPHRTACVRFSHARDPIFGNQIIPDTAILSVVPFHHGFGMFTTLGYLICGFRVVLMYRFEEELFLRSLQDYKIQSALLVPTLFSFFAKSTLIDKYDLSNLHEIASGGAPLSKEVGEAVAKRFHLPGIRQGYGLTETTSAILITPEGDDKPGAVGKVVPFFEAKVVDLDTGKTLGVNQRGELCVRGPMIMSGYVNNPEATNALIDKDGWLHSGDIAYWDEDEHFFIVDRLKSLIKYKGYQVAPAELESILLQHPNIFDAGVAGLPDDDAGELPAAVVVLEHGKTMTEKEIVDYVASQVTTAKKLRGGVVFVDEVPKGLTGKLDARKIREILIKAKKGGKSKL
Alpha-galactosidase A (Homo sapiens), sequence (P06280 whole entry, looked up): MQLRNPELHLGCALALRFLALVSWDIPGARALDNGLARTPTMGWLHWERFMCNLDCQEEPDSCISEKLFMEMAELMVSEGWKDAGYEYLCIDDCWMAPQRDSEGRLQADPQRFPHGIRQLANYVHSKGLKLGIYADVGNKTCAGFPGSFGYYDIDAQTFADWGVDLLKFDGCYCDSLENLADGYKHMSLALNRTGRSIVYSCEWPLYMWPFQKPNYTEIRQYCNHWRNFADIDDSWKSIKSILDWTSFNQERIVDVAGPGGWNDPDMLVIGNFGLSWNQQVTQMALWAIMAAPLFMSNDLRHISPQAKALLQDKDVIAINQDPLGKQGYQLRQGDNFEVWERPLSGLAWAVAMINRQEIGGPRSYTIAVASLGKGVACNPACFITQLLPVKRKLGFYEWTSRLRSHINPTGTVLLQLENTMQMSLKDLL
Pyruvate kinase (Leishmania mexicana), sequence (Q27686 2-499 E452W): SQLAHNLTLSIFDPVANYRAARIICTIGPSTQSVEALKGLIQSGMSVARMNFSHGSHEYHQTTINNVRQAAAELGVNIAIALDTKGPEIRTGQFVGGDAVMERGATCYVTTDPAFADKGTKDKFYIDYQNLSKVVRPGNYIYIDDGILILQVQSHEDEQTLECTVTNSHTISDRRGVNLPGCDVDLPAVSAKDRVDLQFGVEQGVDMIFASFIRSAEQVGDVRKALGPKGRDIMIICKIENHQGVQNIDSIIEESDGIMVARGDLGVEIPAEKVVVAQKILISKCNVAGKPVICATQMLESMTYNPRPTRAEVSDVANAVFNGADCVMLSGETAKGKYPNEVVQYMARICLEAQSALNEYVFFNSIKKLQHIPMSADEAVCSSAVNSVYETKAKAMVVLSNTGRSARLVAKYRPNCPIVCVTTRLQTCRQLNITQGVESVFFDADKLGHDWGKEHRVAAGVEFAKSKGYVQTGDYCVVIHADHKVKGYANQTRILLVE

In the case of `CN1CCN(c2ncc3nc(-c4ccccc4)c(=O)n(CCC#N)c3n2)CC1`, the Potency was 20 µM (active) in assay [1], > 9.22 µM (inactive) in assay [2] and > 46 µM (inactive) in [3]. Further, the Potency result in assay [4] and in assay [5] was “inactive” in each case. Further, the activity change, negative = inhibition in [6] (at 57.5 µM (top of the series)) is 6.29% (inactive). Also, the values for the max response in [6] (setting [17]) and in [6] (setting [18]) were 19.8% and 27.5%, respectively.
In the case of `COc1ccccc1CN1CCC2(CC1)CCN(C(=O)c1cc(C(F)(F)F)cc(C(F)(F)F)c1)CC2`, the activity change, negative = inhibition was -13.2% (inactive) in assay [7] (setting [19]) and 0.332% (inactive) in assay [6] (at 57.5 µM (top of the series)). Also, the activity, negative = inhibition in assay [8] (setting [19]) is -3.31% (inactive). The Potency in assay [3] is > 46 µM (inactive). The Potency entry in assay [4] and in [5] was “inactive” in each case. The results for the max response in assay [6] (setting [17]) and in assay [6] (setting [18]) were -5.08% and 1.32%, respectively.
With `O=C(Nc1cccc(F)c1)N1CCC2(CC1)CCN(C(=O)c1cc(C(F)(F)F)cc(C(F)(F)F)c1)CC2`, the figures for the activity change, negative = inhibition in [7] (setting [19]) and in assay [6] (at 57.5 µM (top of the series)) were -6.27% (inactive) and -8.79% (inactive), respectively. In addition, the activity, negative = inhibition in [8] (setting [19]) is 8.94% (inactive). Also, the Potency in assay [3] is > 46 µM (inactive). For the same molecule, in assay [5], the Potency entry is “inactive”. Moreover, the max response in assay [6] (setting [17]) was -4.14%; in assay [6] (setting [18]) it was -9.94%.
In the case of `O=C(Nc1ccccc1)N1CCCC2(CCNCC2)C1`, the figures for the activity change, negative = inhibition in assay [7] (setting [19]), in [9] (setting [19]) and in assay [6] (at 57.5 µM (top of the series)) were -6.92% (inactive), 6.49% (inactive) and 3.78% (inactive), respectively. Besides, the activity, negative = inhibition in [8] (setting [19]) is 4.83% (inactive). The Potency in assay [3] was > 46 µM (inactive). Moreover, the Potency result in assay [4] and in [5] was “inactive” in each case. The max response in assay [6] (setting [17]) came to 18%; in assay [6] (setting [18]), 25%.
As for `COc1ccc(C(=O)N2CCC3(CC2)CN(c2ccccn2)C3)cc1`, the figures for the activity change, negative = inhibition in assay [7] (setting [19]), in assay [9] (setting [19]) and in assay [6] (at 57.5 µM (top of the series)) were 3.74% (inactive), -14.4% (inactive) and 6.8% (inactive), respectively. Moreover, the activity, negative = inhibition in [8] (setting [19]) was -24.1% (inactive). Besides, the Potency in assay [3] was > 46 µM (inactive). For the same molecule, the Potency entry in [4] and in assay [5] was “inactive” throughout. Besides, the max response in [6] (setting [17]) was 15.9%; in assay [6] (setting [18]), 29.6%.
As for `CN(C)c1ccc(-c2ccc3ncnc(NCc4ccccc4)c3c2)cc1`, the figures for the Potency in assay [1], in [2] and in assay [3] were 0.501 µM (active), > 46 µM (inactive) and > 46 µM (inactive), respectively. In addition, in assay [8] (setting [19]), the activity, negative = inhibition is -1.76% (inactive). Also, the Potency result in assay [5] was “inactive”. For the same molecule, in [6] (at 57.5 µM (top of the series)), the activity change, negative = inhibition is 2.65% (inactive). In addition, the max response is -18.1% in assay [6] (setting [17]) and -15.6% in assay [6] (setting [18]).
Regarding `CN(C)Cc1ccccc1-c1ccc2ncnc(NCc3cccs3)c2c1`, the activity change, negative = inhibition is 4.22% (inactive) in [7] (setting [19]), -20.1% (inactive) in [9] (setting [19]) and 7.62% (inactive) in assay [6] (at 57.5 µM (top of the series)). For the same molecule, in [8] (setting [19]), the activity, negative = inhibition was -19.4% (inactive). Moreover, the Potency in [2] and in assay [3] was > 46 µM (inactive) in each case. The Potency result in assay [4] and in assay [10] was “inactive” in each case. In addition, the max response in assay [6] (setting [17]) is -0.921%; in assay [6] (setting [18]) it was 6.51%.
For `CO/N=C(\C(=O)N[C@@H]1C(=O)N2C(C(=O)O)=C(COC(C)=O)CS[C@@H]12)c1csc(N)n1`, the activity change, negative = inhibition in assay [7] (at 17.2 µM (top of the series)) is -5.85% (inactive); in assay [7] (at 38 µM (top of the series)), -1.56% (inactive); in [9] (at 17.2 µM (top of the series)), -7.64% (inactive); in assay [9] (at 38 µM (top of the series)) it was 3.41% (inactive); in assay [6] (at 25.7 µM (top of the series)), -0.702% (inactive). Further, the Potency result was “inactive and 12.6 µM (active)” in assay [1]; > 46 µM (inactive) and > 20.6 µM (inactive) in [2]; > 46 µM (inactive) and > 20.6 µM (inactive) in assay [3]. For the same molecule, the activity, negative = inhibition in assay [8] (at 17.2 µM (top of the series)) was 3.57% (inactive); in [8] (at 38 µM (top of the series)), -20.5% (inactive); in assay [16] (parasite line A), 7.66% (inactive); in assay [16] (parasite line B) it was -2.07% (inactive). The Potency entry (in [4]; in assay [5]; in [10]; in the assay on AS120; with CP238; with CP265) was “inactive” each time. In the assay on FAB9, the Potency entry was “inactive”. Further, the call in assay [11], in assay [12], in [13], in assay [14] and in assay [15] was inactive. The max response is -14.1% in assay [6] (setting [17]) and -14.6% in [6] (setting [18]).
